From PubChem BioAssay
Hits are enriched below; roughly 1.2% of the tested compounds scored in any of these assays.
VCAM1 TNFa inh – inhibitors of TNFa-induced VCAM1 expression, primary screen, imaging, HUVEC, TNFa stimulus, immunofluorescence; HUVEC TNFa-induced VCAM-1 immunofluorescence, high-content imaging; inhibition, % at 2 µM; actives 0.48% (n = 95,000);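 active = inhibition above the batch mean plus 3 SD, with images confirmed as a hit by eye, cut at about 37% in these data; inconclusive = inhibition above that limit but hit not confirmed in images; inactive = inhibition not above that limit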;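 also: 0% = TNF-stimulated DMSO wells and 100% = unstimulated control wells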
cytoskel mod – modifiers of F-actin cytoskeleton organization, primary screen, imaging, HUVEC, phalloidin staining, high-content imaging | actives 0.18% (n = 91,000) | inhibition, % at 2 µM | HUVEC TNFa F-actin phalloidin imaging | AID 836, 2007;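 active = inhibition above the batch mean plus 3 SD and confirmed as a hit by visual image inspection, cut at about 30% in these data, passing the limit was not always enough; inconclusive = above the inhibition threshold but rejected on visual inspection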
TNFa cytotox – cytotoxicity in TNFa-stimulated HUVEC, primary screen, cytotoxicity control for VCAM1 expression modulator project, imaging, Hoechst nuclei count; HUVEC TNFalpha-stimulated, Hoechst cell count; cell count reduction, % at 2 µM; actives 0.17% (n = 93,000);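 active = cell count reduction exceeding the screen mean by over 5 SD, scaled to untreated wells per plate, cut at about 78% in these data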;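 also: cells counted after 24 h of TNF alpha exposure following the 1 h pretreatment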
E-sel TNF inh – E-selectin induction blockers in HUVEC – imaging, immunofluorescence, high content, primary screen; HUVEC TNFa-induced E-selectin immunofluorescence; inhibition, % at 2 µM; actives 0.71% (n = 120,000); AID 1246, 2008;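 active = inhibition above the batch mean plus 3 SD, and confirmed as a hit on visual image review, cut at about 43% in these data; inconclusive = passes the inhibition cutoff but fails visual image review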;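 also: 0% = TNF-stimulated DMSO wells and 100% = unstimulated control wells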
An asterisk follows results filed as active; ? = inconclusive; · = not tested or not shown.

SMILES	VCAM1 TNFa inh	cytoskel mod	TNFa cytotox	E-sel TNF inh
[O-][n+]1onc2c1C(N1CCOCC1)CCC2N1CCOCC1 (stereo unspecified)	-9.6	2.3	-33.6	81.7*
O=C1CCCc2c1[nH]c1ccc(Cl)cc21	75.9*	-35.6	39.4	-0.1
COCCNC(=O)c1cc2nc3c(c(C(F)(F)F)n2n1)CCc1ccccc1-3	·	·	·	28.9
Cc1ccccc1-c1nc(CN2CCC(C(=O)NCCCN3CC(C)CC(C)C3)CC2)c(C)o1 (stereo unspecified)	42.8*	-36.2	-8.1	17.5
Cc1ccc(/C=C2\SC(N)=NC2=O)s1	·	·	·	94.7*
CCOC(=O)N1CCC(NC(=O)c2ccc(CS(=O)(=O)c3ccc(OC)cc3)o2)CC1	84.6*	26.7	-32.1	·
COc1ccc(CNC(=O)c2cnc3scc(C)n3c2=O)cc1	·	·	·	-14.5
Cc1cc(C)n(Cc2ccc(NC(=O)c3nn(C)cc3[N+](=O)[O-])cc2)n1	-7.3	8.1	-15.5	-12.6
CN(C)S(=O)(=O)c1ccc(NS(=O)(=O)/C=C/c2ccccc2)cc1	14.0	-2.1	-46.5	98.7*
COc1ccc(OC)c2c(C)cc(C)nc12	·	·	·	4.6
Cn1cc(Cl)c(C(=O)NNC(=S)NCc2ccco2)n1	·	·	·	73.3*
Cc1cc(C)nc(SC2=CS(=O)(=O)c3ccccc32)n1	38.4	-1.2	-5.4	-33.0
CCCOC(=O)c1ccc(Cl)c(NC(=O)c2ccc(-c3ccccc3)cc2)c1	9.8	-2.2	-13.4	99.9*
Cc1noc(C)c1S(=O)(=O)Nc1ccc(C(=O)NC2CCCCC2C)cc1 (stereo unspecified)	0.8	-30.3	-10.6	75.0*
CCCc1sc(N/N=C/c2ccccn2)nc1-c1ccc(Br)cc1	93.9*	4.5	-8.2	-8.3
CCOC(=O)N1CCN(C(=O)COc2cccc3c2CCN(Cc2ccccc2C)C3=O)CC1	·	·	·	21.3
C=CC(=O)Nc1ccc(Br)cc1	52.4*	-1.9	5.4	12.1
O=C(CSc1nnc(Cc2ccccc2)o1)NC1CCCCC1	-0.8	7.7	4.9	-25.4
CCN(c1ccccc1)S(=O)(=O)c1ccc(C(=O)NCC(c2cccs2)N(C)C)cc1 (stereo unspecified)	·	·	·	0.8
CC(=O)c1ccc(NC(=S)N2CCC(O)CC2)cc1	·	·	·	-14.6
Cc1ccc(N)cc1S(=O)(=O)N(C)C	·	·	·	54.9*
CCOc1cc(/C=C2/NC(=S)NC2=O)ccc1OCc1ccc([N+](=O)[O-])cc1	-0.9	-18.0	-5.8	·
CN(C)c1ccnc(NCc2ccccc2)c1C#N	-19.5	8.1	-1.1	-29.6
COc1ccc(S(=O)(=O)N(C)CC(=O)NC2CCCCC2)cc1Cl	-11.4	6.9	-3.7	-3.6
O=C(NC1CC1)c1ccc(S(=O)(=O)NCC2CCCCC2)cc1	50.7*	54.9*	52.6	-4.8
SMILES	VCAM1 TNFa inh	cytoskel mod	TNFa cytotox	E-sel TNF inh
CC1=C([N+](=O)[O-])C(c2ccccc2)C2=C(N1)c1ccccc1C2=O (stereo unspecified)	44.4*	9.3	46.6	-9.4
O=C1N(Nc2ccccc2)C(c2ccc(Br)cc2)C12CCCC2 (stereo unspecified)	9.1	2.9	-18.8	2.5
COCCN1C=C(C(=O)OC)C(c2cc(Br)c(OC)c(OC)c2)C(C(=O)OC)=C1	-12.8	-4.7	-17.8	21.1
Cn1c(NCc2ccco2)nc2c1c(=O)n(Cc1ccc(Cl)cc1Cl)c(=O)n2C	-11.2	-10.9	2.1	-3.1
CC1(C)Cc2ccccc2-c2nnc(-c3cccnc3)n21	-12.7	0.7	-6.4	·
CC(C)Oc1ccc(/C=N/NC(=O)C(CSCc2ccccc2)NC(=O)c2ccc([N+](=O)[O-])cc2)cc1 (stereo unspecified)	15.7	-9.0	-35.5	95.6*
CCn1nc(C(=O)Nc2ccc(S(=O)(=O)Nc3nccs3)cc2)c2ccccc2c1=O	-25.0	1.5	11.4	60.9*
C=CCNC(=O)c1c(-c2c(F)cccc2Cl)noc1C	-5.2	·	-58.6	21.5
CCOC(=O)Cn1nnnc1CN(CCc1ccccc1)Cc1cc2cc(CC)ccc2[nH]c1=O	?	·	83.4*	19.2
O=S1(=O)C=C(Sc2nnc(-c3ccccc3)o2)c2ccccc21	·	·	·	99.6*
CCc1cc[n+](CC(=O)Nc2ccc(Cl)cc2Cl)cc1	·	·	·	76.8*
COc1ccc(OCC(=O)N2CCN(C(=O)Cc3ccccc3)CC2)cc1	-7.7	2.0	-3.3	-18.7
C/C(=N\NC(=O)Cn1c(-c2ccccn2)nc2ccccc21)c1ccccc1	·	·	·	3.7
O=C(O)C1CC=CCC1C(=O)N1CCCC1 (stereo unspecified)	82.2*	13.6	96.2*	5.8
O=C(NCCc1ccccc1)C1CCN(S(=O)(=O)c2cccnc2)CC1	2.5	-5.8	-2.4	·
Cn1c(=O)[nH]c(=O)c2c1nc(N1CCCCC1)n2CCCSc1nnnn1-c1ccccc1	·	·	·	89.2*
COc1cccc(OC)c1C(=O)Nc1ccccc1N1CCCC1	8.1	15.4	-10.9	6.5
Cc1c(NC(=O)CN2CC(C)OC(C)C2)c(=O)n(-c2ccccc2)n1C (stereo unspecified)	16.0	8.9	2.5	66.0*
Cc1nc2ccccc2c(=O)n1/N=C/c1cccnc1	19.4	-1.5	·	-20.5
Cc1cc(C)cc(NC(=O)CC2NCCNC2=O)c1 (stereo unspecified)	85.9*	21.8	-28.7	·
CC(=O)c1c(C)[nH]c(C(=O)Nc2ccccc2N2CCOCC2)c1C	·	·	·	75.4*
COc1cc2[nH]c(=O)n(CCCCCC(=O)NCCCN3CCCC3=O)c(=O)c2cc1OC	4.5	2.7	4.4	-14.6
Cc1ccc(OCC(=O)N2CCN(C(=O)Cc3ccccc3)CC2)cc1	-10.6	71.4*	6.6	4.6
CCOC(=O)CS(=O)(=O)c1nc(-c2ccc(F)cc2)cc(C(F)(F)F)n1	·	·	·	57.7*
N#Cc1ccc(-c2cccnc2)nc1SCc1ccc(Cl)c(Cl)c1	·	·	·	67.1*
SMILES	VCAM1 TNFa inh	cytoskel mod	TNFa cytotox	E-sel TNF inh
O=C(Nc1ccccc1)C1=C(c2ccccc2)S(=O)(=O)CCS1(=O)=O	·	·	·	99.8*
CCCNC(=O)c1cc(-c2ccc(OC)cc2)n(CCCOC)c1C	·	·	·	-4.7
c1csc(C(c2nnnn2C2CCCC2)N2CCOCC2)c1 (stereo unspecified)	·	·	·	-17.1
CC1(C)Cc2nc3sc4c(=O)n(Cc5ccccc5)cnc4c3cc2CS1	·	·	·	9.3
CCOc1ccc(C2/C(=C(\O)c3c(C)[nH]c(C(=O)OC)c3C)C(=O)C(=O)N2CCN(C)C)cc1 (stereo unspecified)	92.2*	-14.0	76.0	·
Cc1cc(C)n(-c2nc(Nc3ccccc3)nc(-n3nc(C)cc3C)n2)n1	5.5	-10.8	-1.2	6.3
COC(=O)c1cscc1NC(C)=O	9.4	30.1*	-20.4	8.8
CCOC(=O)N1CCC(N(CCCOC)C(=O)Nc2ccc(CC)cc2)CC1	-26.0	-6.9	12.4	15.3
Cc1c(C)n(C(=O)CSc2nncn2C)c2ccccc12	16.7	-1.9	-32.0	1.5
O=C(CCN1C(=O)C2C3C=CC(C3)C2C1=O)Nc1c(F)cccc1F (stereo unspecified)	60.1	-46.3	93.8*	2.2
